The results in this text go back to PubChem BioAssay (NCI).

Holding throughout (assay): NCI-60 one-dose screen, 48 h (100 = growth as untreated, 0 = no growth, -100 = all killed)
Assay [1] has as its system HCT-15 colon. The note with it: 10 µM unless noted.
For assay [2], the system named is HT29 colon. The settings on record: 10 µM unless noted.
Assay [3] has as its system SNB-75 CNS. The settings on record: 10 µM unless noted.
Assay [4] deals with SNB-19 CNS. The note with it: 10 µM unless noted.
In assay [5] the test system is U251 CNS. The note with it: 10 µM unless noted.
In assay [6] the test system is PC-3 prostate. The settings on record: 10 µM unless noted.
In assay [7] the test system is SK-MEL-5 melanoma. The settings on record: 10 µM unless noted.
In assay [8] the test system is UACC-62 melanoma. The settings on record: 10 µM unless noted.
Assay [9] concerns LOX IMVI melanoma. The note with it: 10 µM unless noted.
In assay [10] the test system is SK-MEL-28 melanoma. The note with it: 10 µM unless noted.
Assay [11] relates to SK-MEL-2 melanoma. The note with it: 10 µM unless noted.
Assay [12] deals with EKVX NSCLC. The settings on record: 10 µM.
Assay [13] concerns SN12C renal. The settings on record: 10 µM unless noted.
The subject of assay [14] is UO-31 renal. The note with it: 10 µM unless noted.
Assay [15] relates to TK-10 renal. The settings on record: 10 µM unless noted.
Assay [16] deals with ACHN renal. The settings on record: 10 µM unless noted.
Assay [17] relates to CAKI-1 renal. The note with it: 10 µM unless noted.
Assay [18] concerns A498 renal. The note with it: 10 µM unless noted.
Assay [19] concerns CCRF-CEM leukemia. The note with it: 10 µM.
Assay [20] relates to MOLT-4 leukemia. The note with it: 10 µM unless noted.

The panel holds about 83,000 compounds, 20% with a hit somewhere; the sample as a whole holds those more often.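 Percent growth is the endpoint: 0 to 100 indicates growth inhibition (40 means 60% inhibition), 0 means no net growth, and negative values indicate cell death.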 Unmarked numbers belong to inactive results. The source made the active and inactive calls. Rule for the calls: active = growth percent below 10; inactive = the rest.

Turning to `COC(=O)c1ccc2[nH]c(O)c(C(=Nc3ccc(N(C)C(=O)CN4CCN(C)CC4)cc3)c3ccc(CCO)cc3)c2c1`, the growth is 82.1% in [1]; 43.8% in assay [2]; 18.1% in [3]; 31.4% in [4]; 31.3% in [5]; 56.4% in [6]. The growth is 50% in assay [7]; 73.7% in assay [8]; 37.5% in [9]; 38.3% in [10]; 34.9% in assay [11]; 85.5% in [12]. The growth was 27.8% in assay [13]; 72.2% in [14]; 65.2% in assay [15]; 74.1% in assay [16]; 33.1% in [17]; 45.6% in assay [18]. In addition, the growth in assay [19] was 15.5%; in [20], 21.4%.
On to `C/C(=N\Nc1ccc(Cl)cn1)c1ccc2ccccc2n1`, for which the growth in assay [1] was 13.4%; in [2], 16.3%; in assay [3] it was 32.5%; in [4] it was 24.7%; in [5], 6.99% (active); in assay [6], 17.7%. Further, the growth in [7] was -45% (active); in [8], -7.97% (active); in assay [9], 2.73% (active); in assay [10], 17.5%; in [11] it was 35.5%; in assay [12], 11.1%. Moreover, the growth was 18% in assay [13]; 2.27% (active) in [14]; 56.3% in assay [15]; 8.37% (active) in assay [16]; 7.16% (active) in [17]; -15.7% (active) in assay [18]. In addition, the growth in assay [19] and in assay [20] was 3.63% (active) each time.
Regarding `CCOC(=O)c1cc(-c2ccc(OC)cc2)[nH]c1NNC(=O)CCOC`, the growth in assay [1] is 111%; in [2], 112%; in assay [3] it was 106%; in [4] it was 103%; in [5] it was 101%; in [6] it was 93.2%. For the same molecule, the growth was 99.3% in assay [7]; 93.6% in assay [8]; 94.8% in [9]; 114% in assay [10]; 103% in assay [11]; 101% in assay [12]. The growth in [13] is 107%; in assay [14], 77%; in assay [15], 63.7%; in [16] it was 107%; in [17], 88.8%; in [18], 77.8%. The growth in [19] is 57.8%; in [20], 58.1%.
Regarding `O=C1NCCN1/N=C/c1c(Cl)nc2n1CCS2`, the growth in assay [1] was 101%; in [2], 108%; in assay [3] it was 101%; in assay [4], 108%; in assay [5], 86.1%; in [6], 76.3%. In addition, the growth in assay [7] is 132%; in assay [8], 135%; in assay [9], 101%; in [10], 107%; in [11] it was 70.2%; in assay [12], 111%. In addition, the growth in assay [13] is 140%; in assay [14] it was 58.6%; in [15], 116%; in assay [16], 108%; in assay [17], 98.7%; in [18], 156%. The growth is -62.2% (active) in [19] and 96.6% in assay [20].
Consider `COc1cc(-c2nc(/C=C3/C(=O)Nc4ccccc43)c3ccccn23)cc(OC)c1OC`, for which the growth in [1] was 73.6%; in [2], 62.5%; in assay [3], 106%; in assay [4], 90.7%; in assay [5] it was 91.6%; in [6] it was 57.8%. Besides, the growth is 51.6% in assay [7]; 72.7% in [8]; 72.3% in assay [9]; 63% in assay [10]; 43.7% in [11]; 102% in [12]. In addition, the growth in assay [13] is 79.3%; in [14], 41.9%; in assay [15], 120%; in assay [16] it was 58.6%; in assay [17] it was 58.2%; in assay [18] it was 111%. Further, the growth is 72.7% in [19] and 62.8% in assay [20].
For the molecule `CCOC(=O)NNc1[nH]c(-c2ccc(OC)cc2)cc1C#N`, the growth is 107% in [1]; 132% in assay [2]; 124% in assay [3]; 98.6% in assay [4]; 98.2% in assay [5]; 99% in [6]. Besides, the growth in [7] was 88.9%; in [8] it was 76.1%; in assay [9], 91.6%; in [10] it was 182%; in assay [11], 105%; in [12], 102%. The growth is 94.7% in [13]; 87.8% in assay [14]; 92.7% in assay [15]; 81.2% in assay [16]; 121% in assay [17]; 99.8% in assay [18]. The growth in assay [19] was 7.58% (active); in [20], 8.55% (active).
For `COc1cc(N2C(=O)C=CC2=O)ccc1N1C(=O)C=CC1=O`, the growth in assay [1] is 109%; in [2], 102%; in [3], 90.2%; in assay [4], 107%; in [5], 97.5%; in assay [6], 94.8%. Besides, the growth in [7] was 104%; in [8], 106%; in assay [9] it was 99.1%; in assay [10], 103%; in assay [11] it was 113%; in assay [12], 94.2%. In addition, the growth in assay [13] is 105%; in [14], 87.1%; in [15], 86.4%; in assay [16], 96.6%; in assay [17], 93.7%; in assay [18], 74.9%. In addition, the growth is 18.9% in [19] and 100% in assay [20].
For `O=C(CN1C(=O)NC(c2ccccc2)(c2ccccc2)C1=O)c1ccc(N2CCCC2)cc1`, the growth in [1] is 64.7%; in [2], 65.3%; in assay [3], 77.8%; in assay [4], 90.7%; in assay [5], 76.6%; in assay [6], 71.8%. For the same molecule, the growth in assay [7] was 70.8%; in assay [8], 89.5%; in assay [9], 74.2%; in assay [10], 73.9%; in assay [11], 91.1%; in [12] it was 82.4%. Further, the growth was 103% in [13]; 66.6% in [14]; 98.4% in assay [15]; 89.9% in [16]; 70.5% in assay [17]; 61.9% in assay [18]. Moreover, the growth in assay [19] is 98.9%; in [20], 70.5%.
